Test results taken from PubChem BioAssay.
Calls of active or inactive are those of the source.

What was measured:
[1] = test system: Plasmodium falciparum Sir2 (PF13_0152, Sir2A); experiment: pfSir2 binders on small-molecule microarrays, primary screen, biochemical, small-molecule microarray, 635 nm fluorescence (AID 1098); conditions: small-molecule microarray binding, fluorescence 635 nm; higher = more signal;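 further: score merges spot fluorescence intensity with its signal-to-noise ratio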
[2] = small-molecule microarray binders of probe aDKK1, primary screen, biochemical, biotinylated probe, 635/667 nm fluorescence (AID 1099); conditions: higher = more signal;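 further: score merges 667nm spot fluorescence with signal to noise across triplicate slides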
[3] = small-molecule microarray binders of probe aCHRDL2, primary screen, biochemical, biotinylated probe, 635/667 nm fluorescence (AID 1100); conditions: higher = more signal
[4] = splicing luciferase reporter signal modulators, primary screen, spliceosome inhibition project, cell-based, HEK293, splice +/- reporter (AID 1101); conditions: luminescence, 24 h, higher = more signal, called active from +8 up or from −8 down;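 further: HEK293 cells carrying a splicing-competent luciferase reporter gene; test concentration not given here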
[5] = target: Fibroblast growth factor 10 (Homo sapiens) (UniProt O15520); experiment: FGF10 binders on small-molecule microarrays, primary screen, biochemical, small-molecule microarray, 635 nm fluorescence (AID 1102); conditions: FGF10 binding, fluorescence 635 nm, higher = more signal
[6] = test system: glycogen synthase kinase-3 (GSK3A per assay name; protocol says GSK3B); experiment: GSK3 binders on small-molecule microarrays, primary screen, biochemical, small-molecule microarray, 635 nm fluorescence, GSK3A (AID 1103); conditions: small-molecule microarray binding, fluorescence 635 nm; higher = more signal; further: the record names both GSK3A and GSK3B
[7] = target: Epidermal growth factor receptor (Homo sapiens) (UniProt P00533); experiment: EGFR binders on small-molecule microarrays, primary screen, biochemical, small-molecule microarray, 635 nm fluorescence (AID 1104); conditions: EGFR binding, higher = more signal;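 further: score merges 667 nm emission intensity with spot signal to noise over triplicate slides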
[8] = target: Follistatin-related protein 3 (Homo sapiens) (UniProt O95633); experiment: FSTL3 binders on small-molecule microarrays, primary screen, biochemical, small-molecule microarray, 635 nm fluorescence (AID 1105); conditions: FSTL3 binding, higher = more signal;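 further: score merges emission near 667 nm and signal to noise per printed spot across three slides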
[9] = target: Dickkopf-related protein 1 (Homo sapiens) (UniProt O94907); experiment: DKK1 binders on small-molecule microarrays, primary screen, biochemical, small-molecule microarray, 635 nm fluorescence scan (AID 1106); conditions: DKK1 binding, higher = more signal;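 further: score merges emission near 667 nm with signal to noise over three replicate slides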
[10] = test system: Inhibin beta A chain (activin A); experiment: INHBA (activin A) binders on microarrays, primary screen, biochemical, small-molecule microarray, 635 nm fluorescence scan (AID 1107); conditions: small-molecule microarray binding, higher = more signal;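 further: mouse activin A protein probed at 4.33 µg/mL on printed slides; score merges bound-protein fluorescence near 667 nm with spot signal-to-noise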
[11] = test system: Human papillomavirus type 1a protein E7 (residues 44-93); experiment: HPV1a E7 fragment binders on microarrays, primary screen, biochemical, small-molecule microarray, residues 44-93, 635 nm fluorescence (AID 1108); conditions: small-molecule microarray binding, fluorescence 635 nm; higher = more signal;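 further: E7 fragment applied at 1 µg/mL in TBST for 1 h at 4 C; score combines spot fluorescence with its signal to noise ratio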
[12] = modulators of HCV replicon luciferase signal, primary screen, HCV replication inhibitor project, Huh7 cells, luciferase reporter (AID 1109); conditions: 48 h, higher = more signal;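 further: huh7 hepatoma cells harbouring a luciferase neomycin HCV replicon reporter; luciferase luminescence as measure of HCV replicon replication; test concentration not given here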
[13] = target: Left-right determination factor 2 (Homo sapiens) (UniProt O00292); experiment: LEFTY2 binders on small-molecule microarrays, primary screen, biochemical, small-molecule microarray, 635 nm fluorescence scan (AID 1110); conditions: LEFTY2 binding, higher = more signal
[14] = target: Calmodulin-1 (Homo sapiens) (UniProt P0DP23); experiment: CALM1 binders on microarrays, EGTA buffer, profiling panel, biochemical, small-molecule microarray, Cy5-labelled CALM1 (AID 1111); conditions: Cy5-CALM1 binding fluorescence, higher = more signal;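 further: labelled calmodulin applied in Tris saline Tween buffer holding calcium plus EGTA and DTT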
[15] = target: Calmodulin-1 (Homo sapiens) (UniProt P0DP23); experiment: calcium-bound CALM1 binders on microarrays, profiling panel, artefact control for SMM control-protein annotation, biochemical, small-molecule microarray, Cy5-labelled CALM1, plus calcium (AID 1112); conditions: Cy5-CALM1 binding fluorescence, higher = more signal;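 further: score merges spot fluorescence with signal to noise from triplicate slides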
[16] = small-molecule microarray binders of probe aWnt5a, primary screen, biochemical, biotinylated probe, 635/667 nm fluorescence (AID 1113); conditions: higher = more signal;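 further: score merges 667 nm fluorescence intensity with signal-to-noise per printed feature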
[17] = small-molecule microarray binders of probe aShh, primary screen, biochemical, biotinylated probe, 635/667 nm fluorescence (AID 1114); conditions: higher = more signal;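 further: probe is biotin-labelled aShh protein from a stem cell growth factor screen; measures binding of labelled protein to compounds printed on the slide; score merges feature fluorescence at 667 nm with signal-to-noise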
[18] = small-molecule microarray binders of probe aNog, primary screen, biochemical, biotinylated probe, 635/667 nm fluorescence (AID 1115); conditions: higher = more signal;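 further: probe is biotinylated aNog protein used at 0.15 µg/mL for 1 h at 4 C; z-score combines 667 nm fluorescence of each spot with its signal to noise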
[19] = target: Torsin-1A-interacting protein 1 (Homo sapiens) (UniProt Q5JTV8); experiment: LAP1 binders from COS7 cell lysate, primary screen, small-molecule microarray, 635/667 nm fluorescence (AID 1116); conditions: COS7-hLAP1 lysate binding, 635 nm fluorescence, higher = more signal
[20] = target: Alpha-bungarotoxin (Bungarus multicinctus) (UniProt P60615); experiment: alpha-bungarotoxin binders on microarray, profiling panel, artefact control for SMM control protein annotation, biochemical, small-molecule microarray, Alexa647 label, 635/667 nm fluorescence (AID 1117); conditions: alpha-BTX-A647 binding fluorescence, higher = more signal
Chain of Alpha-bungarotoxin (Bungarus multicinctus) (P60615 whole entry, looked up): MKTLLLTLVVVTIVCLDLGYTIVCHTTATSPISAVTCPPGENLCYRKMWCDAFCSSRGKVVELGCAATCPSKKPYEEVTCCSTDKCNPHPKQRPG

Chain of Fibroblast growth factor 10 (Homo sapiens) (O15520 whole entry, looked up): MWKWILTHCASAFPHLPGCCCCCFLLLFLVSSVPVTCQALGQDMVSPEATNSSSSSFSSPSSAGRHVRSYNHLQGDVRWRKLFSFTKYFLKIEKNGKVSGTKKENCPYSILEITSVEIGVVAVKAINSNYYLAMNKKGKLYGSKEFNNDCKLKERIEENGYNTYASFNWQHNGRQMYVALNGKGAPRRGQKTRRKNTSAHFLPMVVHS
Chain of Left-right determination factor 2 (Homo sapiens) (O00292 whole entry, looked up): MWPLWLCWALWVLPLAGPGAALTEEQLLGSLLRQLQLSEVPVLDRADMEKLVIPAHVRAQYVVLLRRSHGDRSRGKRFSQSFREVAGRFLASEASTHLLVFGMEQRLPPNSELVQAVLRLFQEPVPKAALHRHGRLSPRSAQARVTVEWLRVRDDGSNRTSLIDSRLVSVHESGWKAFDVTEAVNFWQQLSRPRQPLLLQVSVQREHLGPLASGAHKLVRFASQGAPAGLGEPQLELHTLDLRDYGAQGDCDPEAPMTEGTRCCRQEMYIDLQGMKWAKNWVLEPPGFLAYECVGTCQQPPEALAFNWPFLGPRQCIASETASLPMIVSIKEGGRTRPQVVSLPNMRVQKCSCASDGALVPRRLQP
Chain of Torsin-1A-interacting protein 1 (Homo sapiens) (Q5JTV8 whole entry, looked up): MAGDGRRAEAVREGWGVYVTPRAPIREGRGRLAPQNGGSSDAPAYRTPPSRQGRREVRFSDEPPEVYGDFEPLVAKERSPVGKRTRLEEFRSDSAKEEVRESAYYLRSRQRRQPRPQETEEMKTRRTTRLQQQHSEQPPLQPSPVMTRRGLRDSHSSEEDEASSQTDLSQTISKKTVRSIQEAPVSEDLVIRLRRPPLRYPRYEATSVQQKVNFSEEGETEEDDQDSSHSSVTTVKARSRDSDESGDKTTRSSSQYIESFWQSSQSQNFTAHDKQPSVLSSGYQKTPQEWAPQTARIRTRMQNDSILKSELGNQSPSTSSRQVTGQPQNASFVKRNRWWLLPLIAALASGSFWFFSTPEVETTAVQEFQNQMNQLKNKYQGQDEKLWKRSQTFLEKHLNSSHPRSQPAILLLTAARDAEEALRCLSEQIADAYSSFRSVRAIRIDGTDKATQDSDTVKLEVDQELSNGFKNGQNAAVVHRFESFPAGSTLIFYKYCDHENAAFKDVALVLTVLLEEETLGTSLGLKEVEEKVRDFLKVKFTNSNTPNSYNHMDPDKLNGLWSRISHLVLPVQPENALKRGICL
Chain of Follistatin-related protein 3 (Homo sapiens) (O95633 whole entry, looked up): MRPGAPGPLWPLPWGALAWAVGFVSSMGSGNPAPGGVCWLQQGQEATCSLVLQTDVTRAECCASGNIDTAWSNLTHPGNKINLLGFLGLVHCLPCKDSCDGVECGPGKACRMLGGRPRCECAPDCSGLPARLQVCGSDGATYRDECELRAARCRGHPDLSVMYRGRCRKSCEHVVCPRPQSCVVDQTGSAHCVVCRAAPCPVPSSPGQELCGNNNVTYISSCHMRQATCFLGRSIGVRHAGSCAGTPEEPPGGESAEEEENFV
Chain of Epidermal growth factor receptor (Homo sapiens) (P00533 whole entry, looked up): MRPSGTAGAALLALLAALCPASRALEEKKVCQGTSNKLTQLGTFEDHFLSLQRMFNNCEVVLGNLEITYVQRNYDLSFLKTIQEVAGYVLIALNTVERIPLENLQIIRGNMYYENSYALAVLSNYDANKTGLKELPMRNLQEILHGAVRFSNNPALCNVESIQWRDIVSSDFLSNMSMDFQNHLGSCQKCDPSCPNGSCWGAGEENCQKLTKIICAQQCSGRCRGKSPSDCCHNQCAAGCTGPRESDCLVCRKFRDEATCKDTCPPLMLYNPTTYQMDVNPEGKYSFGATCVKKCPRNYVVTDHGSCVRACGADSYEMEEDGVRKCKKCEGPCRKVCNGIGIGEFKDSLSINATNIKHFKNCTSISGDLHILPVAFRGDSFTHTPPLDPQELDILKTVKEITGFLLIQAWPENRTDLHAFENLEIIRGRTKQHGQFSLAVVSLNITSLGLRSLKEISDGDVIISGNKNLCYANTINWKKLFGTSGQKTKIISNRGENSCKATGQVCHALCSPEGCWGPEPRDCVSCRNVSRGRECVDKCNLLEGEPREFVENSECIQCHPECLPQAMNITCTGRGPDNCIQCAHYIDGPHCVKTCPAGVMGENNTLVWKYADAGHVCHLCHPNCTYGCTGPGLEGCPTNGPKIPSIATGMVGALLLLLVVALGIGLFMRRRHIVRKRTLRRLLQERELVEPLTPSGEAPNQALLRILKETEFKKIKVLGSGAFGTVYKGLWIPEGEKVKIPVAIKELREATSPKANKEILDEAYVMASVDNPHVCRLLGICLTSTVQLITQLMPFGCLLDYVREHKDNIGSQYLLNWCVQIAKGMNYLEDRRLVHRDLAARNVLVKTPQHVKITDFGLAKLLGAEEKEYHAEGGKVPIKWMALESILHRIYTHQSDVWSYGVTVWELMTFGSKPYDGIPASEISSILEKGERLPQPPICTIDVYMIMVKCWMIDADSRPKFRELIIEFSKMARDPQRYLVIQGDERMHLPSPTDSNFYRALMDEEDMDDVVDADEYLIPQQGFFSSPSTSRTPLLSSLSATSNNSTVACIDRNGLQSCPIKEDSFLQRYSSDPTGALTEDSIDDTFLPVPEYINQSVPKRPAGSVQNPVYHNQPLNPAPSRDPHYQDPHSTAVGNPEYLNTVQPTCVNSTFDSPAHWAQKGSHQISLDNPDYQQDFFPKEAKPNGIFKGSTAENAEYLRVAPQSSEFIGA
Chain of Dickkopf-related protein 1 (Homo sapiens) (O94907 whole entry, looked up): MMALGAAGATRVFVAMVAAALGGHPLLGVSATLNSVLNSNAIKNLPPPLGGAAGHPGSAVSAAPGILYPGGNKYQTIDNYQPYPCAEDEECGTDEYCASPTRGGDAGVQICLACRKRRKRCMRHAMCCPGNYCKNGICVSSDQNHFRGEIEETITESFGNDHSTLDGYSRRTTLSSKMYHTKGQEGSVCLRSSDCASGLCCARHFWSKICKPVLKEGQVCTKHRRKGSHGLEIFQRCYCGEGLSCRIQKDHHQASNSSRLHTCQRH

| SMILES | composite z-score [1] | composite z-score [2] | composite z-score [3] | z-score [4] | composite z-score [5] | composite z-score [6] | composite z-score [7] | composite z-score [8] | composite z-score [9] | composite z-score [10] | composite z-score [11] | z-score [12] | composite z-score [13] | composite z-score [14] | composite z-score [15] | composite z-score [16] | composite z-score [17] | composite z-score [18] | composite z-score [19] | composite z-score [20] |
| --- | --- | --- | --- | --- | --- | --- | --- | --- | --- | --- | --- | --- | --- | --- | --- | --- | --- | --- | --- | --- |
| O=C1C=C[C@@H](O)[C@@H]2[C@@H]3C(=O)N(Cc4ccccc4)C(=O)[C@@H]3CC[C@@H]12 | 0.295 | -0.262 | -0.684 | -0.71 (inactive) | 0.659 | 0.653 | 0.552 | 0.353 | 0.232 | 0.181 | 0.248 | 0.493 | 0.527 | -0.133 | -0.457 | -0.0758 | -0.283 | -0.213 | 0.476 | 0.332 |
| CCOC(=O)CCN1C(=O)[C@H]2[C@H]3[C@H](O)[C@H](O)CC(=NOCC=C(C)CCC=C(C)C)[C@@H]3CC[C@H]2C1=O | 0.255 | 0.333 | -0.202 | 0.0459 (inactive) | 1.15 | 0.659 | 1.17 | 0.825 | 0.606 | -0.259 | -0.401 | -0.469 | 0.631 | 0.113 | -0.672 | -0.1 | -0.179 | -0.0827 | 0.166 | -0.0599 |
| C=CC[C@@H]1C=CC(ON=C(C)C)[C@@H](CO)O1 (stereo not given in full) | 0.24 | -0.011 | -0.127 | 0.304 (inactive) | -0.766 | -0.689 | 0.0691 | -0.899 | -0.307 | 1.14 | -1.17 | 0.931 | 0.0335 | -0.253 | 0.0283 | -0.0701 | -0.2 | -0.303 | -0.275 | -0.139 |
| C[C@H]1CC[C@H]2C(=O)OC(COc3ccc(C(C)(C)C)cc3)CN2[C@@H]1c1ccc(Br)cc1 (stereo not given in full) | 0.528 | -0.254 | -0.242 | -0.216 (inactive) | 0.172 | 0.364 | -0.128 | 0.58 | -0.039 | 0.451 | 1.1 | 1.1 | 0.0037 | 0.464 | 0.14 | -0.277 | -0.0709 | -0.111 | 0.0437 | 0.319 |
| COCCNC(=O)OCC1CCCC2(CC(OC(=O)NCc3cccc4ccccc34)CC(CCC(=O)N[C@@H](C)C(=O)OC)O2)O1 (stereo not given in full) | 0.798 | -0.252 | -0.589 | -0.674 (inactive) | 1.06 | 1.22 | 0.709 | 0.781 | 0.735 | -0.0341 | 1.35 | -0.942 | 0.781 | 0.171 | -0.62 | -0.144 | -0.0006 | -0.256 | 0.002 | 0.801 |
| O=C1CCCC=C1C(O)c1ccc([N+](=O)[O-])cc1 (stereo not given) | -0.805 | -0.0341 | -0.429 | -0.337 (inactive) | 0.59 | 0.288 | 0.406 | 0.211 | 0.133 | 0.478 | -0.607 | -0.67 | 0.387 | -0.79 | -0.499 | -0.101 | -0.288 | -0.489 | 0.315 | -0.237 |
| O=C1C2=CC[C@H]3C(=O)N(C[C@@H]4CCCO4)C(=O)[C@H]3[C@H]2[C@H](O)[C@@H]2O[C@H]12 | 1.22 | -0.28 | -0.594 | -1.47 (inactive) | 0.364 | 0.443 | 0.259 | -0.191 | -0.0034 | -0.277 | 0.0207 | -4.56 | 0.153 | -0.248 | -1.13 | -0.219 | 0.0121 | -0.158 | 0.518 | 0.395 |
| CC(=O)OC[C@H]1O[C@H](CC=NO[C@H](C)c2cn([C@@H]3COC[C@H]3O)nn2)C=C[C@@H]1OC(C)=O | 0.197 | -0.185 | -0.434 | -1.06 (inactive) | 0.172 | 0.0915 | 0.476 | 0.255 | 1.1 | 0.257 | -0.535 | -0.774 | 0.0524 | -0.616 | -0.934 | -0.0685 | -0.206 | -0.17 | 0.637 | 0.799 |
| CCOC(=O)[C@H](Cc1ccccc1)NC(=O)CCC1CC(OC(=O)NCCc2ccc(F)cc2)CC2(CCCC(COC(=O)NCCC(C)C)O2)O1 (stereo not given in full) | 1.16 | -0.226 | -0.415 | -0.0793 (inactive) | 0.52 | 1.01 | 0.396 | 1.18 | 0.648 | 0.0186 | 1.4 | -0.833 | 0.676 | -0.0594 | -0.478 | -0.164 | -0.253 | -0.0524 | 0.523 | 0.633 |
| CC(C)[C@H](NC(=O)OC(C)(C)C)[C@@H](O)CC(=O)C(C)(C)C | 0.447 | -0.268 | -0.428 | -0.275 (inactive) | 0.159 | -0.191 | 0.327 | 0.29 | 0.513 | -0.0828 | 0.223 | 0.515 | -0.1 | -0.32 | -0.748 | -0.18 | -0.24 | 0.237 | 0.161 | 0.302 |
| O=C1[C@H]2[C@H]3[C@H](O)[C@H](O)CC(=NO[C@@H]4O[C@H](CO)[C@@H](O)[C@H](O)[C@H]4O)[C@H]3CC[C@H]2C(=O)N1c1ccc(F)cc1F | -0.134 | 0.0579 | 0.129 | 0.324 (inactive) | -0.0077 | -0.444 | 0.172 | 0.0345 | -0.494 | -1.81 | 0.491 | 0.29 | 0.382 | -0.466 | -1.2 | -0.0088 | 0.178 | -0.273 | -0.267 | 0.184 |
| O=C1[C@H]2[C@H]3[C@H](O)[C@H](O)CC(=NO[C@@H]4O[C@H](CO)[C@@H](O)[C@H](O)[C@H]4O)[C@@H]3CC[C@H]2C(=O)N1c1cccc(Oc2ccccc2)c1 | 0.405 | -0.327 | -0.595 | 0.302 (inactive) | 0.659 | 0.736 | 0.778 | 0.711 | 0.701 | 0.374 | 0.418 | -0.174 | 0.982 | 0.209 | 0.0635 | -0.0506 | -0.0362 | -0.0675 | 0.593 | -0.447 |
| CC(=O)OC[C@H]1O[C@H](C#CCC2CCCCC2)C=C[C@@H]1OC(C)=O | 1.26 | -0.215 | -0.595 | -0.531 (inactive) | 1.04 | 0.719 | 0.362 | 0.674 | 0.668 | -0.222 | 1.12 | -2.57 | 0.992 | 0.235 | -0.26 | -0.154 | 0.194 | 0.129 | 0.471 | 0.36 |
| CC(=O)OC[C@H]1O[C@H](CC=NO[C@@H](C)c2cc(-c3c(C)cc(C)cc3C)no2)C=C[C@@H]1OC(C)=O | -0.229 | -0.341 | 0.0256 | 0.708 (inactive) | -0.151 | -0.55 | 0.0164 | -0.037 | -0.0281 | 0.363 | -0.0612 | -0.83 | -0.111 | -0.176 | 0.0084 | -0.208 | -0.223 | -0.135 | -0.502 | 0.753 |
| CC(C)CON=C1C[C@@H](O)[C@@H](O)[C@@H]2[C@@H]3C(=O)N([C@@H](C)c4ccccc4)C(=O)[C@@H]3CC[C@@H]12 | -0.201 | 0.083 | 0.767 | 0.226 (inactive) | 0.266 | -0.0708 | 0.191 | -0.279 | -0.24 | 0.467 | -0.0319 | -0.265 | 0.236 | -0.231 | -0.282 | -0.124 | -0.289 | -0.222 | 0.179 | 0.0887 |
